# Screening results: PubChem BioAssay, Sanford-Burnham Center for Chemical Genomics
# Most compounds without a hit are left out; they make up all but 28% or so of the library.
# CD11b adhes inh: inhibitors of human CD11b/CD18 binding to fibrinogen | hit rate 0.54% among 93,000 | inhibition, % at 10 µM | P05107+P11215 | K562 CD11b/CD18 adhesion to fibrinogen, ATPlite luminescence; Mn2+ added to activate the integrin;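 active = primary inhibition of 50% or more at 10 µM, then 40% or more on retest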
# Mac1 fbg enh: enhancers of human CD11b/CD18 binding to fibrinogen; K562 CD11b/CD18 adhesion to fibrinogen, ATPlite luminescence; activation, % at 10 µM; hit rate 0.07% among 93,000;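 active = 10 µM primary screen giving 50% or more activity, confirmed by 40% or more on retest at that dose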
# CYP2C9 inh: human CYP2C9 inhibition; P11712; CYP2C9 Supersomes, luciferin-H conversion, luminescence; inhibition, % at 5 µM; hit rate 20% among 96,000; AID 777;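 active = blocking of liver enzyme CYP2C9 beyond about 50% at 5 µM, limit read from the data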
# Target sequence (P11712 whole entry, looked up): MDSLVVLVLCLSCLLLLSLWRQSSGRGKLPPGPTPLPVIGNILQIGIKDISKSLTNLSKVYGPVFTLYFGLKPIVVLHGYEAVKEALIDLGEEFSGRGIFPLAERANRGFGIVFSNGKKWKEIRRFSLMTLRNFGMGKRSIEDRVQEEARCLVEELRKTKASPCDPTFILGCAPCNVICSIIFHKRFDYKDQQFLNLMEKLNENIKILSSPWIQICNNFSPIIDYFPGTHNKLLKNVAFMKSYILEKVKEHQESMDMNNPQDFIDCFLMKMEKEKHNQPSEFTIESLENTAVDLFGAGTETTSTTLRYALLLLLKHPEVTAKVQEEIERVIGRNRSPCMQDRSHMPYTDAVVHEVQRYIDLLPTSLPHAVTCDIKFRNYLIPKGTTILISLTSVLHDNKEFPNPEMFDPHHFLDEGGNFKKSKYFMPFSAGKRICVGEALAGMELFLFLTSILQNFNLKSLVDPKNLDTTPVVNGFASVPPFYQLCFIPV
# CYP2C9 activ: CYP2C9 (human) activation; P11712; recombinant CYP2C9, luciferin-H conversion, luminescence; stronger effect = higher value; factor 1 = untreated enzyme, 0 = blocked; activation factor at 5 µM; hit rate 1.4% among 96,000; AID 1024;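 active = activation factor of 2 or more for CYP2C9 at a 5 µM dose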;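 note: 0 = sulfaphenazole-blocked wells and 1 = vehicle-only wells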
# CYP2C19 activ: increases human CYP2C19 enzyme activity. P33261. recombinant CYP2C19, luciferin-H EGE luminescence; stronger effect = higher value; 0 = fully inhibited enzyme, 1 = untreated enzyme. activation factor at 5 µM. 96,000 tested, under 10 active;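 active = activation factor of at least 2 at 5 µM in the primary screen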;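 note: 0 = wells with 2.5 mM tranylcypromine and 1 = vehicle-only wells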
# CYP2C19 inhib: inhibitors of human CYP2C19. P33261. CYP2C19 Supersomes, luciferin-H EGE luminescence, 30 min. inhibition, % at 5 µM. hit rate 21% among 96,000. AID 778;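 active = CYP2C19 inhibition above a set limit at 5 µM in the primary screen, cut at about 50% in these data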;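 note: plate controls were negative control wells for no effect and 2.5 mM tranylcypromine positive control for full effect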
# The depositor's hits bear a star; . = no result given.
SMILES,CD11b adhes inh,Mac1 fbg enh,CYP2C9 inh,CYP2C9 activ,CYP2C19 activ,CYP2C19 inhib
CCCCCOc1ccc(CSC(=N)N)cc1[N+](=O)[O-],4.5,-2.7,30.4,0.7,0.6,37.3
O=C(NCC1CC1)c1ccc(Nc2nc3ccc(Br)cc3[nH]2)cc1,-3.1,-4.2,69.2*,0.3,0.7,31.9
COc1ccccc1S(=O)Cc1ccc(C(=O)NCCc2ccc(Cl)cc2)o1 (stereo not drawn),-3.9,-0.6,64.8*,0.4,0.4,62.3*
O=C(Nc1ccccc1)N1CCC(c2ccccc2)C1 (stereo not drawn),2.9,-0.9,12.3,0.9,0.3,73.3*
COc1ccc(C(C(=O)NC(C)(C)C)N(C(=O)CNC(=O)c2cccs2)c2ccc(C)cc2)cc1OC (stereo not drawn),.,.,19.0,0.8,0.8,17.9
COc1cc(C(=O)N2CCCN(c3nc4cc(C)ccc4cc3C#N)CC2)cc(OC)c1OC,-22.4,1.2,22.1,0.8,0.8,21.5
Cn1c(C(=O)O)c(CC(=O)Nc2ccc3c(c2)OCCO3)c2ccccc21,7.3,6.6,65.0*,0.3,0.4,59.2*
CC1CCCN(C(=O)CSc2nnc3n(C4CCCC4)c(=O)c4ccccc4n23)C1 (stereo not drawn),7.4,2.0,25.3,0.7,0.8,20.9
Cc1ccc(S(=O)(=O)NCCN=C(CN2CCOCC2)NS(=O)(=O)c2ccc(C)cc2)cc1,-31.9,1.8,75.6*,0.2,0.8,23.5
Cc1ccc(NC(=O)c2ccc(NS(=O)(=O)c3c(C)noc3C)cc2)cc1C,30.8,1.4,78.9*,0.2,0.9,7.5
COc1cccc(NC(=O)C2CCN(Cc3cnn(-c4ccccc4)c3-n3cccc3)CC2)c1,6.1,-4.1,67.2*,0.3,0.8,17.6
O=C(Nc1ccc(OCc2ccccc2)cc1)c1cccnc1,-33.3,4.9,25.9,0.7,0.9,10.7
Cc1cc(OCC(=O)NCc2nc(-c3ccccc3)no2)c(C)cc1Br,-17.4,5.1,11.1,0.9,1,-3.3
N#CCc1nnc2n1-c1ccccc1CCC2,2.9,-3.5,8.8,0.9,0.8,16.3
CCn1c2ccccc2c2cc(NC(=O)CCCN3C(=O)CCC3=O)ccc21,31.8,-0.3,-89.3,1.9,0.5,49.3
Cc1ccc(NC(=O)N2CCC(O)(c3ccc(Cl)cc3)CC2)cc1,5.3,-1.0,70.7*,0.3,0,95.6*
CCN(CC)CCOC(=O)c1ccc2c(c1)OCCO2,-20.4,-0.2,1.7,1,0.9,8.0
CC(=O)N1C(=O)C2(C(C#N)=C(N)Oc3cc(C)oc(=O)c32)c2ccccc21 (stereo not drawn),.,.,88.5*,0.1,0.5,49.5
CCOC(=O)C(Oc1ccc2c(-c3ccc(OC)cc3)cc(=O)oc2c1C)c1ccccc1 (stereo not drawn),.,.,78.2*,0.2,0.8,23.4
O=C(NCc1cn2ccccc2n1)c1ccccc1,6.1,1.0,-0.5,1,0.7,34.4
CCN(CC)c1ccc(C(=O)Nc2cccc(F)c2)cc1,19.4,1.7,6.6,0.9,0.4,64.2*
Cc1ccc(S(=O)(=O)N2CCN(C(=O)COC(=O)c3cc(C)oc3C)CC2)cc1,-18.2,-1.6,5.6,0.9,1,-3.3
COc1ccccc1NC(=S)NNC(=O)c1c(Cl)c(C)nn1C,.,.,66.1*,0.3,0.9,7.3
Cc1ccc(CN(CC(=O)N/N=C/c2ccccc2[N+](=O)[O-])S(=O)(=O)c2ccc(C)cc2)cc1,9.8,-0.1,84.7*,0.2,0,96.7*
Cc1nn(-c2ccccc2)c(Cl)c1C1C(C#N)=C(N)Oc2c1c(C)nn2-c1ccccc1 (stereo not drawn),0.9,-2.5,91.2*,0.1,0.2,80.7*
O=C(N/C=C\c1ccccc1)NCc1ccc(Cl)cc1Cl,12.2,0.1,19.6,0.8,0.7,27.4
Cc1noc(NS(=O)(=O)c2ccc(NC(=O)CSc3nnc(-c4ccccc4)n3C3CCCCC3)cc2)c1C,-11.7,2.4,31.6,0.7,0.8,17.5
CCOCCn1c(N2CCN(c3ccc(OC)cc3)CC2)nc2c1c(=O)n(C)c(=O)n2C,-4.2,1.0,32.8,0.7,1,-3.2
OCCCc1nc2n(n1)C(c1ccccc1Cl)C=C(c1cccs1)N2 (stereo not drawn),-1.1,2.1,50.9*,0.5,0.6,39.4
O=C(Cc1c(Cl)cccc1Cl)OCC(=O)N1CCc2ccccc2C1,-2.2,6.5,.,.,.,.
